The panel holds about 83,000 compounds, 20% with a hit somewhere; the sample as a whole holds those more often.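 Note: values are percent growth. 100 is the growth of untreated cells, values between 100 and 0 indicate rising inhibition; between -100 and 0 indicates cell death.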 Unmarked numbers belong to inactive results. Active and inactive are the calls of the source. The calls were made as follows: active = growth percent below 10; inactive = the rest.

Common to all, as to test: NCI-60 one-dose screen, 48 h (100 = growth as untreated, 0 = no growth, -100 = all killed)
The subject of one assay is HT29 colon. The note with it: 10 µM unless noted.
Another assay relates to SNB-19 CNS. The note with it: 10 µM unless noted.
The next assay relates to U251 CNS. The note with it: 10 µM unless noted.
The next assay concerns PC-3 prostate. The note with it: 10 µM unless noted.
A further assay deals with UACC-62 melanoma. The note with it: 10 µM unless noted.
Another assay relates to LOX IMVI melanoma. The note with it: 10 µM unless noted.
Another assay concerns SK-MEL-28 melanoma. The note with it: 10 µM.
Another assay deals with SK-MEL-2 melanoma. The note with it: 10 µM unless noted.
Another assay deals with EKVX NSCLC. The note with it: 10 µM unless noted.
For a further assay, the system named is SN12C renal. The note with it: 10 µM unless noted.
For a further assay, the system named is UO-31 renal. The note with it: 10 µM unless noted.
Another assay has as its system TK-10 renal. The note with it: 10 µM unless noted.
For a further assay, the system named is ACHN renal. The note with it: 10 µM unless noted.
A further assay concerns CAKI-1 renal. The note with it: 10 µM unless noted.
The next assay concerns CCRF-CEM leukemia. The note with it: 10 µM unless noted.
For a further assay, the system named is MOLT-4 leukemia. The note with it: 10 µM unless noted.
In a further assay the test system is SR leukemia. The note with it: 10 µM unless noted.
The next assay concerns SNB-75 CNS. The note with it: 10 µM unless noted.
The next assay concerns SK-MEL-5 melanoma. The note with it: 10 µM unless noted.
A further assay relates to A498 renal. The note with it: 10 µM unless noted.

Take `COc1ccc2[nH]c(O)c(N=NC(=O)c3oc4ccccc4c3C)c2c1`: the growth in the assay with HT29 colon is 27.3%; with SNB-19 CNS, 42.7%; in the assay with U251 CNS, 2.05% (active); in the assay on PC-3 prostate, 21.8%; in the assay on UACC-62 melanoma, 34.3%; in the assay with LOX IMVI melanoma, 16.3%. For the same compound, the growth is 15.8% with SK-MEL-28 melanoma; 70.9% in the assay on SK-MEL-2 melanoma; 37.3% with EKVX NSCLC; 34.9% in the assay on SN12C renal; -55.3% (active) in the assay with UO-31 renal; -64% (active) in the assay on TK-10 renal. The growth in the assay with ACHN renal was -50.9% (active); in the assay on CAKI-1 renal it was -51.7% (active); in the assay with CCRF-CEM leukemia, 57.1%; with MOLT-4 leukemia, 50.9%; with SR leukemia, 43.5%.
In the case of `NC(CCc1nc2ccccc2c(=O)[nH]1)C(=O)O` (centres undefined), the growth is 104% with HT29 colon; 98.3% with SNB-19 CNS; 96.6% with U251 CNS; 102% with PC-3 prostate; 100% in the assay with UACC-62 melanoma; 102% in the assay with LOX IMVI melanoma. The growth was 110% with SK-MEL-28 melanoma; 102% in the assay with SK-MEL-2 melanoma; 99.7% with EKVX NSCLC; 96.6% in the assay on SN12C renal; 86.7% with UO-31 renal; 102% with TK-10 renal. In addition, the growth was 113% with ACHN renal, 103% in the assay on MOLT-4 leukemia and 96.8% with SR leukemia.
Consider `CCN1C(=O)N(c2ccccc2)C2Nn3c(s/c(=C4\C(=O)N(C(C)C)c5ccccc54)c3=O)=NC21` (centres undefined), for which the growth with HT29 colon is 105%; with SNB-19 CNS it was 96%; with U251 CNS, 104%; in the assay on PC-3 prostate it was 106%; with UACC-62 melanoma, 97.5%; in the assay with LOX IMVI melanoma it was 100%. For the same compound, the growth in the assay on SK-MEL-28 melanoma was 118%; with SK-MEL-2 melanoma, 102%; with EKVX NSCLC, 97.8%; in the assay with SN12C renal, 102%; in the assay on UO-31 renal, 79.9%; with TK-10 renal, 122%. In addition, the growth in the assay with ACHN renal is 108%; in the assay with CAKI-1 renal, 86.9%; in the assay with CCRF-CEM leukemia, 103%; in the assay on MOLT-4 leukemia, 107%; with SR leukemia, 108%.
With `C=CCN1C(=O)/C(=c2\sc3n(c2=O)NC2C(N=3)N(CC)C(=O)N2CC)c2ccccc21` (centres undefined), the growth in the assay with HT29 colon is 19.9%; with U251 CNS, 45.8%; in the assay with PC-3 prostate it was 30.5%; in the assay with UACC-62 melanoma it was 35.5%; with LOX IMVI melanoma, 47.7%; in the assay with SK-MEL-28 melanoma, 59.9%. Also, the growth with SK-MEL-2 melanoma is 65.9%; with EKVX NSCLC it was 49.2%; in the assay on SN12C renal, 56.7%; in the assay on UO-31 renal it was 56%; in the assay on TK-10 renal, 101%; in the assay with ACHN renal, 52.9%. For the same compound, the growth with CAKI-1 renal is 42.3%; in the assay on CCRF-CEM leukemia it was 24.4%; in the assay with MOLT-4 leukemia, 36.4%; in the assay with SR leukemia, 21.1%.
As to `COC(=O)[C@H](NC(=O)C1(C)CCC[C@]2(C)[C@H]3C[C@H]4C(C(C)C)=C[C@]3(CC[C@@H]12)[C@@H]1C(=O)CCC(=O)[C@@H]14)C(C)C` (some centres undefined), the growth is 83.7% in the assay with SNB-75 CNS; 92.9% with SNB-19 CNS; 99.1% with U251 CNS; 90.8% with PC-3 prostate; 101% in the assay on SK-MEL-5 melanoma; 84.4% in the assay with UACC-62 melanoma. Further, the growth in the assay with LOX IMVI melanoma was 90.5%; in the assay with SK-MEL-28 melanoma, 99.7%; in the assay with SK-MEL-2 melanoma, 116%; in the assay on EKVX NSCLC, 94.9%; with SN12C renal, 99.8%; in the assay on UO-31 renal, 90.7%. Further, the growth with TK-10 renal was 127%; in the assay on ACHN renal, 100%; with CAKI-1 renal, 88.4%; in the assay with A498 renal it was 110%; in the assay on CCRF-CEM leukemia, 104%; in the assay with MOLT-4 leukemia, 102%. In the assay on SR leukemia, the growth is 89.7%.
On to `Nc1ccc(C2c3ccccc3Oc3ccccc32)cc1`, for which the growth in the assay on HT29 colon is 99.3%; in the assay with SNB-19 CNS it was 105%; in the assay with U251 CNS, 93.3%; with PC-3 prostate it was 90%; in the assay with UACC-62 melanoma, 94.8%; in the assay with LOX IMVI melanoma, 90.8%. Also, the growth was 114% in the assay on SK-MEL-28 melanoma; 110% in the assay on SK-MEL-2 melanoma; 86.3% in the assay on EKVX NSCLC; 98.5% with SN12C renal; 81.7% in the assay with UO-31 renal; 97.6% in the assay on ACHN renal. For the same compound, the growth with CAKI-1 renal was 87.2%; in the assay with A498 renal it was 124%; with CCRF-CEM leukemia it was 94.8%; in the assay with MOLT-4 leukemia, 83%; with SR leukemia it was 97.8%.
On to `CN1C(=O)N(C)C2C1NN=c1s/c(=C\c3c[nH]c4ccccc34)c(=O)n12` (centres undefined), for which the growth in the assay on HT29 colon is 11.3%; with SNB-19 CNS it was 27.3%; in the assay on U251 CNS it was 14.5%; in the assay with PC-3 prostate it was 23.4%; with UACC-62 melanoma, 38.3%; in the assay on LOX IMVI melanoma it was 22.3%. Besides, the growth in the assay on SK-MEL-28 melanoma was 69.4%; in the assay on EKVX NSCLC, 51.7%; with SN12C renal it was 35.4%; with UO-31 renal, 48%; in the assay on TK-10 renal it was 86.4%; with ACHN renal it was 32.5%. For the same compound, the growth is 81.7% with CAKI-1 renal, 16.2% in the assay on CCRF-CEM leukemia, 14.9% with MOLT-4 leukemia and 8.78% (active) in the assay with SR leukemia.
As for `Cc1c(-c2csc(-n3nc(C(F)(F)F)cc3C(F)(F)F)n2)no[n+]1[O-]`, the growth with HT29 colon is 99.2%; with SNB-19 CNS, 94.1%; in the assay on U251 CNS, 104%; in the assay on PC-3 prostate, 98.6%; in the assay on UACC-62 melanoma it was 89.5%; in the assay with LOX IMVI melanoma, 99%. In addition, the growth in the assay on SK-MEL-28 melanoma is 102%; with SK-MEL-2 melanoma it was 99.4%; with EKVX NSCLC, 69.6%; in the assay with SN12C renal, 95.7%; with UO-31 renal, 85.8%; in the assay on TK-10 renal it was 118%. In addition, the growth in the assay on ACHN renal was 107%; in the assay with CAKI-1 renal it was 87.6%; with SR leukemia, 91.1%.
Consider `O=C1N=c2ccccc2=C1c1sc(=Nc2ccccc2)n(Nc2ccccc2)c1O`, for which the growth with HT29 colon is 112%; in the assay with SNB-19 CNS, 101%; with U251 CNS it was 97.5%; with PC-3 prostate it was 97.3%; with UACC-62 melanoma, 92.1%; in the assay with LOX IMVI melanoma it was 100%. Further, the growth was 112% in the assay with SK-MEL-28 melanoma; 103% with SK-MEL-2 melanoma; 94.2% in the assay on EKVX NSCLC; 106% with SN12C renal; 81.4% in the assay on UO-31 renal; 138% in the assay on TK-10 renal. Moreover, the growth in the assay with ACHN renal is 109%; with CAKI-1 renal, 37.2%; in the assay with CCRF-CEM leukemia, 103%; with MOLT-4 leukemia, 99.3%; with SR leukemia it was 99.2%.

The values are drawn from PubChem BioAssay (NCI).
